In the library only some 2.8% were active in any assay of this set; here they are far more common.
PI5P4Ka inh – qHTS for Inhibitors of phosphatidylinositol 5-phosphate 4-kinase (PI5P4K). Phosphatidylinositol 5-phosphate 4-kinase type-2 alpha (Homo sapiens), P48426. PI5P4Kalpha enzyme, ADP-Glo luminescence, 60 min; hits give low values. max response, %. 330,000 compounds, 1.2% hits. AID 652105, 2013; active means max response of -50% or lower; inconclusive means between -30% and -50%; inactive means -30% or higher; further: value at the top dose of about 77 µM
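ADP-Glo luminescence end-point read after a 60 min room-temperature kinase reaction of PI5P4Kalpha plus substrate, initiated with ATP at 5 microM final. Buffer: 0.038 M HEPES pH 7.4, EGTA, 0.1% CHAPS, 5% DMSO.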
Pol eta inh-1 – qHTS for Inhibitors of Polymerase Eta; DNA polymerase eta (Homo sapiens), Q9Y253; recombinant Pol eta, fluorescent DNA replication assay; AID 588591, 2011; 390,000 compounds, 1.2% hits; Potency, µM (series often up to 114 µM), most hits filed as inhibitors
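Pol eta (10 nM) was preincubated with compounds for 15 min at room temperature, after which fluorescent replication substrate (50 nM final) was added to start the reaction. Fluorescence was read kinetically at 0 and 10 min.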
Pol kappa inh-1 – qHTS for Inhibitors of Polymerase Kappa. purified Pol kappa, fluorescent DNA synthesis assay, 10 min. Potency, µM (highest dose often 107 µM), actives largely listed as inhibitors. 400,000 compounds, 0.53% hits
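Here, compound and 10 nM enzyme are combined for 15 min at room temperature; adding 50 nM substrate (final) starts DNA synthesis, tracked by fluorescence at 0 and 10 min against buffer-only wells.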
WRN helicase inh – qHTS for Inhibitors of WRN Helicase; AID 651768, 2012; WRN helicase unwinding, fluorescent forked duplex, kinetic; 360,000 compounds, 0.46% hits; Bifunctional 3'-5' exonuclease/ATP-dependent helicase WRN (Homo sapiens), Q14191; Potency, µM (series often up to 114 µM), actives largely listed as inhibitors; further: nearly all actives have a fitted effect of over 55% in size
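Fluorescence dequenching readout, ex 525 nm/em 598 nm, kinetic mode: forked duplex DNA (100 nM final) with adjacent fluorophore and quencher unwound by WRN (20 nM final) with 2 mM ATP. Compound preincubation 15 min, room temperature.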
POLI inh – qHTS for Inhibitors of Polymerase Iota | 390,000 compounds, 1% hits | AID 588590, 2011 | Potency, µM (series often up to 115 µM), most hits filed as inhibitors | Pol iota fluorescent replication assay, 10 min
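Pol iota at 10 nM preincubated 15 min with compounds at room temperature; reaction started with fluorescent substrate, 50 nM final. Fluorescence read kinetically at 0 and 10 min; buffer-only wells as negative control.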
Pol beta inh-1 – qHTS Assay for Inhibitors of DNA Polymerase Beta; Pol beta primer extension/strand displacement, fluorescence kinetic; Potency, µM (series often up to 114 µM), hits mostly inhibitors; 340,000 compounds, 1.3% hits
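Preincubation: enzyme (10 nM) with compound, 15 min, RT. Reaction: substrate added to 50 nM final. Reads: 0 and 10 min. Analysis: normalized, Hill fit.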
Pol beta inh-2 – Inhibitors of DNA Polymerase Beta: Hit validation | Pol beta primer extension/strand displacement, fluorescence kinetic | shares compounds with Pol beta inh-1 | AID 540280, 2011 | 250 compounds, 87% hits | Potency, µM, most hits filed as inhibitors; calls by dose curve
Klenow inh – Inhibitors of DNA Polymerase Beta: Hit Validation in Klenow Fragment Assay | shares compounds with Pol beta inh-1 | Klenow exo- polymerase counter-screen, fluorescent DNA substrate | activity change, negative = inhibition, % at 57.1 µM | 250 tested, under 10 active | AID 540300, 2011
HIV RT counter – Inhibitors of DNA Polymerase Beta: Hit Validation in HIV-RT Assay; shares compounds with Pol beta inh-1; HIV-1 RT polymerase activity, counter-screen; activity % (negative = inhibition, positive = activation), % at 57.1 µM; 250 tested, under 10 active
POLB valid – Inhibitors of DNA Polymerase Beta: Hit Validation in Radiolabeled Extension Assay | 110 compounds, 91% hits | inhibition, % at 10 µM | shares compounds with Pol beta inh-1 | AID 540325, 2011 | radiolabeled primer extension gel assay, phosphorimager;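 active means inhibition at 10 µM of 30% or more; inconclusive means no clear call, values can overlap the other calls; inactive means inhibition at 10 µM under 30%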
TbPGK inh – qHTS for inhibitors of Phosphogylcerate Kinase: Hit Validation Screen; shares compounds with Pol kappa inh-1; TbPGK coupled GAPDH assay, Kinase-Glo luminescence; Potency, µM (top dose mostly 57.5 µM), most hits filed as inhibitors; 500 compounds, 79% hits; further: nearly all actives have a fitted effect of over 65% in size
POLI cherry-pick – qHTS for Inhibitors of Polymerase Iota: Confirmatory Assay for Cherry-picked Compounds; 1,500 compounds, 77% hits; Pol iota primer extension, TAMRA/BHQ fluorescence; shares compounds with Pol kappa inh-1; Potency, µM, actives largely listed as inhibitors
Pol kappa inh-2 – qHTS for Inhibitors of Polymerase Kappa: Confirmatory Assay for Cherry-picked Compounds. shares compounds with Pol eta inh-1. purified Pol-kappa, fluorescent strand-displacement substrate. Potency, µM, most hits filed as inhibitors. 920 compounds, 76% hits
Pol eta inh-2 – qHTS for Inhibitors of Polymerase Eta: Confirmatory Assay for Cherry-picked Compounds; shares compounds with Pol eta inh-1; Pol eta primer extension, TAMRA/BHQ fluorescence, 10 min; Potency, µM, usual class: inhibitors; 2,600 compounds, 64% hits; AID 720502, 2013
Of the large screens only hits and unclear results are named; the others gave an inactive call (follow-up assays come after a bar, where shown). Unless noted, the call rests on the fitted dose curve; in most records, active means well fitted curve in the direction sought with a large enough effect; inconclusive means small, poorly fitted or top-dose-only effect, or another doubt; inactive means no such curve, though single readings can be large; an effect the other way counts as inactive or inconclusive.

C=C(C)C(=O)Nc1cccc(C2=NOC3(C2)C[C@H](C(N)=O)N(C(=O)c2ccccc2)C3)c1 (stereo not given in full)	Pol eta inh-1 13µM, Pol kappa inh-1 inconclusive, POLI inh 50µM, Pol beta inh-1 18µM | Pol beta inh-2 28 | Klenow inh inactive | HIV RT counter inactive | POLB valid 86 | TbPGK inh inconclusive | Pol eta inh-2 27
CN(CC(=O)NC(=O)NCc1ccco1)Cc1nc2ccccc2c(=O)[nH]1	Pol eta inh-1 inconclusive, Pol kappa inh-1 inconclusive, WRN helicase inh inconclusive, POLI inh 25µM, Pol beta inh-1 20µM (no result: PI5P4Ka inh) | Pol beta inh-2 35 | Klenow inh inactive | HIV RT counter inactive | POLB valid 83 | POLI cherry-pick 60 | Pol eta inh-2 inconclusive
CC(=O)c1ccc(NC(=O)CSc2ccsc2[N+](=O)[O-])cc1	PI5P4Ka inh -81, Pol eta inh-1 11µM, Pol kappa inh-1 inconclusive, WRN helicase inh inconclusive, POLI inh inconclusive, Pol beta inh-1 5.6µM | Pol beta inh-2 22 | Klenow inh inactive | HIV RT counter inactive | POLB valid 99 | POLI cherry-pick 42 | Pol kappa inh-2 38 | Pol eta inh-2 inconclusive
O=C(CSc1ccsc1[N+](=O)[O-])Nc1cc(F)ccc1F	PI5P4Ka inh -94, Pol eta inh-1 7.1µM, Pol kappa inh-1 25µM, WRN helicase inh inconclusive, POLI inh inconclusive, Pol beta inh-1 13µM | Pol beta inh-2 25 | Klenow inh inactive | HIV RT counter inactive | POLB valid 99 | TbPGK inh 15µM | POLI cherry-pick 67 | Pol eta inh-2 43
CCOC(=O)c1ccccc1NC(=O)c1ccc2nccnc2c1	Pol eta inh-1 20µM, Pol kappa inh-1 inconclusive, POLI inh inconclusive, Pol beta inh-1 8.9µM | Pol beta inh-2 28 | Klenow inh inactive | HIV RT counter inactive | POLB valid 54 | POLI cherry-pick inconclusive | Pol eta inh-2 30
